Measured values reported in PubChem BioAssay (NCI).
Where “and” joins values, the source holds several entries; their conditions need not be identical. Equal entries are not always repeated. Compounds without any hit were thinned out: in the full panel of roughly 83,000, 20% have a hit.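 Compound tested at a single concentration for 48 hours in 96-well plates; a percent growth value below 10 was scored as active.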 Calls of active or inactive are those of the source.

Key:
Test in all cases: NCI-60 one-dose screen, 48 h (100 = growth as untreated, 0 = no growth, -100 = all killed)
Details in all cases: 10 µM unless noted
SK-MEL-2 melanoma = test system: SK-MEL-2 melanoma
EKVX NSCLC = test system: EKVX NSCLC
SN12C renal = test system: SN12C renal
UO-31 renal = test system: UO-31 renal
TK-10 renal = test system: TK-10 renal
ACHN renal = test system: ACHN renal
CAKI-1 renal = test system: CAKI-1 renal
A498 renal = test system: A498 renal
CCRF-CEM leukemia = test system: CCRF-CEM leukemia
MOLT-4 leukemia = test system: MOLT-4 leukemia
RPMI-8226 leukemia = test system: RPMI-8226 leukemia
OVCAR-8 ovarian = test system: OVCAR-8 ovarian
OVCAR-5 ovarian = test system: OVCAR-5 ovarian
OVCAR-4 ovarian = test system: OVCAR-4 ovarian
SK-OV-3 ovarian = test system: SK-OV-3 ovarian
IGROV1 ovarian = test system: IGROV1 ovarian
OVCAR-3 ovarian = test system: OVCAR-3 ovarian
NCI/ADR-RES ovarian = test system: NCI/ADR-RES ovarian
HS 578T breast = test system: HS 578T breast
SR leukemia = test system: SR leukemia

Measured: growth

CC(C)(C)c1ccc(O)c(C2CCCCC2)c1
inactive: SK-MEL-2 melanoma 89% | EKVX NSCLC 115% | SN12C renal 97.5% | UO-31 renal 104% | TK-10 renal 92.2% | ACHN renal 103% | CAKI-1 renal 116% | A498 renal 107% | CCRF-CEM leukemia 47.9% | RPMI-8226 leukemia 83% | OVCAR-8 ovarian 96.3% | OVCAR-5 ovarian 101% | OVCAR-4 ovarian 101% | SK-OV-3 ovarian 109% | IGROV1 ovarian 137% | OVCAR-3 ovarian 110% | NCI/ADR-RES ovarian 117%
active: MOLT-4 leukemia -31.9%

Cc1ccc(C(=Nc2ccccc2)N=P(c2ccccc2)(c2ccccc2)c2ccccc2)cc1
inactive: OVCAR-4 ovarian 29%
active: SK-MEL-2 melanoma -51.8% | EKVX NSCLC -16.8% | SN12C renal -10.1% | UO-31 renal -79.6% | TK-10 renal -23.4% | ACHN renal 2.97% | CAKI-1 renal -32.1% | A498 renal -56.7% | CCRF-CEM leukemia -30.2% | MOLT-4 leukemia 1.64% | RPMI-8226 leukemia -38.6% | OVCAR-8 ovarian 6.99% | OVCAR-5 ovarian -5.4% | SK-OV-3 ovarian -66.3% | IGROV1 ovarian -68.5% | OVCAR-3 ovarian -37.4% | HS 578T breast -45.8% | NCI/ADR-RES ovarian -10.4%

Cc1cc2nc(CS)[nH]c2cc1C
active: MOLT-4 leukemia -39.5%
inactive: SK-MEL-2 melanoma 101% | EKVX NSCLC 84.8% | SN12C renal 102% | UO-31 renal 83.1% | TK-10 renal 131% | ACHN renal 92% | CAKI-1 renal 43.9% | A498 renal 95.7% | CCRF-CEM leukemia 55% | RPMI-8226 leukemia 28.7% | OVCAR-8 ovarian 96.5% | OVCAR-5 ovarian 96.8% | OVCAR-4 ovarian 85.5% | SK-OV-3 ovarian 87.1% | IGROV1 ovarian 74.5% | OVCAR-3 ovarian 82.6% | NCI/ADR-RES ovarian 95.7%

COc1ccc(N=N/N=c2\sc3cc(OC)ccc3n2C)cc1
inactive: SK-MEL-2 melanoma 83.8% | EKVX NSCLC 74.8% | SN12C renal 89% | UO-31 renal 82.7% | TK-10 renal 106% | ACHN renal 97.4% | CAKI-1 renal 96.8% | A498 renal 97% | CCRF-CEM leukemia 93.5% | MOLT-4 leukemia 92.1% | RPMI-8226 leukemia 77.3% | OVCAR-8 ovarian 75.1% | OVCAR-4 ovarian 108% | SK-OV-3 ovarian 86.3% | IGROV1 ovarian 91.7% | OVCAR-3 ovarian 97.8% | HS 578T breast 96% | NCI/ADR-RES ovarian 109%

C[N+](C)=c1ccc2nc3c(cc(NCCCNc4cc5oc6cc(=[N+](C)C)ccc-6nc5c5ccccc45)c4ccccc43)oc-2c1
inactive: SK-MEL-2 melanoma 90.4% | EKVX NSCLC 45.6% | UO-31 renal 45.1% | TK-10 renal 115% | ACHN renal 25.3% | CAKI-1 renal 53.8% | A498 renal 109% | CCRF-CEM leukemia 11.3% | OVCAR-5 ovarian 68.5% | SK-OV-3 ovarian 90.1% | IGROV1 ovarian 19.1%
active: SN12C renal -25.5% | MOLT-4 leukemia 5.25% | RPMI-8226 leukemia 2.21% | OVCAR-8 ovarian -5.6% | OVCAR-4 ovarian -100% | OVCAR-3 ovarian -54.5% | NCI/ADR-RES ovarian 6.53%

CN1c2ccccc2C(C)(C)C12C=Cc1cc(O)ccc1O2 (stereo unspecified)
active: CCRF-CEM leukemia -16.8% | MOLT-4 leukemia -17.6% | RPMI-8226 leukemia -22.8% | IGROV1 ovarian -7.4% | OVCAR-3 ovarian 4.21% | HS 578T breast -7.66%
inactive: SK-MEL-2 melanoma 57.5% | EKVX NSCLC 105% | SN12C renal 48.7% | UO-31 renal 60.6% | TK-10 renal 80.7% | ACHN renal 73.3% | CAKI-1 renal 65.9% | A498 renal 26% | OVCAR-8 ovarian 67.3% | OVCAR-5 ovarian 82.5% | OVCAR-4 ovarian 72.9% | SK-OV-3 ovarian 71.4% | NCI/ADR-RES ovarian 26.4%

Nc1nc(N)c2c(ccc3c2ccn3Cc2cccc([N+](=O)[O-])c2)n1
active: SK-MEL-2 melanoma -92% | EKVX NSCLC -93.8% | SN12C renal -83.6% | UO-31 renal -95.5% | TK-10 renal -92.4% | ACHN renal -97% | CAKI-1 renal -96.1% | A498 renal -89.5% | OVCAR-5 ovarian -96.9% | OVCAR-4 ovarian -79.2% | IGROV1 ovarian -90% | OVCAR-3 ovarian -93.9% | HS 578T breast -58.2%
inactive: CCRF-CEM leukemia 24% | MOLT-4 leukemia 46.2% | SR leukemia 110% | RPMI-8226 leukemia 19.4% | NCI/ADR-RES ovarian 22.5%

CCCCCCCCCCCCCCCCCCOP(=O)([O-])OC1CC[N+](C)(C)CC1
active: SK-MEL-2 melanoma -14.6% | UO-31 renal -5.55% and -40.1% | TK-10 renal -79.1% and -93.8% | CAKI-1 renal -9.45% and -42.7% | A498 renal -21.6% and -25.3% | CCRF-CEM leukemia -2.22% and -53% | MOLT-4 leukemia -44.9% and -49.8% | RPMI-8226 leukemia 6.44% and -36.6% | OVCAR-5 ovarian -24.1% and -61.2% | IGROV1 ovarian -61.7%
inactive: EKVX NSCLC 36.3% and 41.5% | SN12C renal 19.9% and 24.9% | ACHN renal 28.6% and 23.9% | OVCAR-8 ovarian 49.6% | OVCAR-4 ovarian 65.2% | OVCAR-3 ovarian 65.9% and 14% | HS 578T breast 11.8% | NCI/ADR-RES ovarian 73.5% and 54.9%

OC(CNc1ccnc2cc(Cl)ccc12)CNc1ccnc2cc(Cl)ccc12
active: CCRF-CEM leukemia -15.8% | SR leukemia 2.51%
inactive: SK-MEL-2 melanoma 104% | EKVX NSCLC 78.6% | SN12C renal 37.9% | UO-31 renal 88.1% | TK-10 renal 87.5% | ACHN renal 99% | CAKI-1 renal 101% | A498 renal 76.9% | MOLT-4 leukemia 12% | RPMI-8226 leukemia 92.6% | OVCAR-5 ovarian 79.5% | OVCAR-4 ovarian 48% | SK-OV-3 ovarian 113% | IGROV1 ovarian 87.6% | HS 578T breast 89% | NCI/ADR-RES ovarian 106%

NC1=CC(=O)c2ccccc2C1=O
inactive: SK-MEL-2 melanoma 88.6% | EKVX NSCLC 95% | SN12C renal 85.5% | UO-31 renal 71.1% | TK-10 renal 125% | ACHN renal 79.9% | CAKI-1 renal 91.9% | A498 renal 90% | CCRF-CEM leukemia 85.4% | MOLT-4 leukemia 94.3% | SR leukemia 81.3% | RPMI-8226 leukemia 81.7% | OVCAR-5 ovarian 110% | SK-OV-3 ovarian 92.3% | IGROV1 ovarian 90.8% | OVCAR-3 ovarian 82.6% | HS 578T breast 71.6% | NCI/ADR-RES ovarian 88.6%

Cc1ccnc2c1ccc1c(C)ccnc12
active: UO-31 renal -4.12% | MOLT-4 leukemia 3.4% | SR leukemia 4.34% | SK-OV-3 ovarian 3.59% | NCI/ADR-RES ovarian 1.41%
inactive: SK-MEL-2 melanoma 27.3% | EKVX NSCLC 22.2% | SN12C renal 15.6% | TK-10 renal 25.7% | ACHN renal 11.3% | CAKI-1 renal 16% | A498 renal 19.5% | CCRF-CEM leukemia 13.6% | RPMI-8226 leukemia 17.4% | OVCAR-4 ovarian 24.1% | IGROV1 ovarian 23.8% | HS 578T breast 52.6%

CC(=O)Nc1cccc2cc(O)ccc12
inactive: SK-MEL-2 melanoma 125% and 101% | EKVX NSCLC 101% and 120% and 99.3% | SN12C renal 107% and 94.4% and 97.2% | UO-31 renal 94.6% and 89.5% and 75.1% | TK-10 renal 123% and 99.7% and 97.9% | ACHN renal 104% and 109% and 100% | CAKI-1 renal 129% and 93.5% | A498 renal 99.2% and 108% and 109% | CCRF-CEM leukemia 98.1% and 101% and 104% | MOLT-4 leukemia 111% and 108% and 98.5% | RPMI-8226 leukemia 120% and 112% and 106% | OVCAR-8 ovarian 106% and 100% and 94.3% | OVCAR-5 ovarian 94.7% and 93.2% and 113% | OVCAR-4 ovarian 119% and 109% and 98.8% | SK-OV-3 ovarian 111% and 115% and 99.8% | IGROV1 ovarian 97.2% and 123% | NCI/ADR-RES ovarian 104% and 113% and 110%

O=C(Nc1ccccc1)c1cc(Cl)ccc1O
active: SK-MEL-2 melanoma -6.3% | A498 renal -4.6%
inactive: EKVX NSCLC 88.2% | SN12C renal 61.8% | UO-31 renal 49.7% | TK-10 renal 53.5% | ACHN renal 57.3% | CAKI-1 renal 49.6% | CCRF-CEM leukemia 68% | MOLT-4 leukemia 77.2% | SR leukemia 48.7% | RPMI-8226 leukemia 19.9% | OVCAR-5 ovarian 94.1% | OVCAR-4 ovarian 41.3% | SK-OV-3 ovarian 73.6% | IGROV1 ovarian 58.9% | OVCAR-3 ovarian 37.4% | HS 578T breast 29% | NCI/ADR-RES ovarian 74.6%

NC(N)=N/N=C/c1ccc([N+](=O)[O-])o1
inactive: SK-MEL-2 melanoma 83.4% | EKVX NSCLC 122% | SN12C renal 86.6% | UO-31 renal 88.8% | TK-10 renal 115% | ACHN renal 92.8% | CAKI-1 renal 106% | A498 renal 105% | CCRF-CEM leukemia 87.9% | MOLT-4 leukemia 103% | SR leukemia 98.3% | RPMI-8226 leukemia 78.7% | OVCAR-4 ovarian 82.8% | IGROV1 ovarian 98% | OVCAR-3 ovarian 83.1% | NCI/ADR-RES ovarian 99.5%
